PubChem BioAssay
Calls of active or inactive are those of the source.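 Rule for the calls, unless noted: active = compounds whose cell count with miR-34 switched on is under 0.7 times the count with it off; inactive = the rest.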 *1 amine or outer side, *2 acyl side, *3 side chain or, on linkers, in order; H or OH if unused. Where a SMILES comes first, the peptide text is derived from it. Bridges are numbered along the chain shown (N, C = ends). Roman numbers before positions name the chains, in order. [ ]: non-standard residue; d: D form. Hexamethylenediamine = C(CCCN[*:2])CCN[*:1]; Dip = N[CH](C(=O)O)C(c1ccccc1)c1ccccc1; Chg = N[CH](C(=O)O)C1CCCCC1; NMeA = CN[CH](C)C(=O)O

What was measured:
[1] = sensitizers of A549 cells to miR-34 induction, primary screen, imaging, A549 dox-inducible miR-34, nuclei and caspase counts (AID 1347080); settings: A549 miR-34 inducible, Hoechst nuclei count, 48 h
[2] = survival rescue of mitochondrial mutant cells in low glucose, primary screen, MELAS cybrids, Rieske KO mouse fibroblasts, CellTiter-Glo (AID 1508586;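 active = mean z-score across replicates of 1.96 or higher in either the MELAS or the Rieske mutant cell line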;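 note: z relative to plate mean and SD of compound and empty wells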)
[3] = stronger effect = lower value, cell number ratio, induced over uninduced
[4] = measured here: relative caspase fold change +Dox/-Dox
[5] = measured here: total cells with miR-34 induction, stronger effect = lower value
[6] = measured here: total cells without miR-34 induction
[7] = MELAS cybrid survival, CellTiter-Glo 48 h, stronger effect = higher value
[8] = Rieske KO mouse fibroblast survival, CellTiter-Glo 72 h
Note: test concentration not given here.

For `CC(C)CC(NC(=O)C(Cc1ccccc1)NC(=O)c1cnccn1)B(O)O` (centres undefined), the fold change [1, 3] was 0.948 (inactive), the fold change [1, 4] was 0.953 and the cell count [1, 5] was 1020. The cell count [1, 6] was 1080, the z-score [2, 7] was -0.496 (inactive) and the z-score [2, 8] was -2.5.

For `CC(C)CC(NC(=O)CNC(=O)c1cc(Cl)ccc1Cl)B1OC(=O)CC(CC(=O)O)(C(=O)O)O1` (centres undefined), the fold change [1, 3] was 0.814 (inactive), the fold change [1, 4] was 0.899 and the cell count [1, 5] was 1600. For the same compound, the cell count [1, 6] was 1960, the z-score [2, 7] was -0.37 (inactive) and the z-score [2, 8] was -3.79.

With `CC1C[C@H]2[C@@H]3CCC4=CC(=O)C=C[C@]4(C)[C@@H]3C(=O)C[C@]2(C)[C@]1(O)C(=O)CO` (some centres undefined) the fold change [1, 3] was 1.57 (inactive), the fold change [1, 4] was 0.521 and the cell count [1, 5] was 7500. The cell count [1, 6] was 4760, the z-score [2, 7] was -0.4 (inactive) and the z-score [2, 8] was 0.152.

For `C=CC1CN2CC[C@H]1C[C@H]2C(O)c1ccnc2ccc(OC)cc12` (some centres undefined), the fold change [1, 3] was 0.964 (inactive), the fold change [1, 4] was 0.844 and the cell count [1, 5] was 8110. The cell count [1, 6] was 8420, the z-score [2, 7] was -0.205 (inactive) and the z-score [2, 8] was -0.396.

In the case of `O=C(O)C(S)=Cc1c[nH]c2ccc(F)cc12`, the fold change [1, 3] is reported as 0.952 (inactive), the fold change [1, 4] is reported as 0.47 and the cell count [1, 5] is reported as 7180. The cell count [1, 6] was 7550, the z-score [2, 7] was -0.325 (inactive) and the z-score [2, 8] was -0.491.

For `COC(=O)C1C(OC)C(OC(=O)c2cc(OC)c(OC)c(OC)c2)C[C@@H]2CN3CCc4c([nH]c5cc(OC)ccc45)[C@H]3C[C@H]12` (some centres undefined), the fold change [1, 3] was 0.925 (inactive), the fold change [1, 4] was 0.845 and the cell count [1, 5] was 7190. For the same compound, the cell count [1, 6] was 7770, the z-score [2, 7] was -0.484 (inactive) and the z-score [2, 8] was 0.995.

In the case of `Cc1cc(Nc2cc(N3CCN(C)CC3)nc(C=Cc3ccccc3)n2)n[nH]1`, the fold change [1, 3] is reported as 1.29 (inactive), the fold change [1, 4] is reported as 1.19 and the cell count [1, 5] is reported as 1120. For the same compound, the cell count [1, 6] was 872, the z-score [2, 7] was 1.43 (inactive) and the z-score [2, 8] was -2.06.

For `CC1C(=O)O[C@H]2C(O)C34C5CC(C(C)(C)C)C36C(O)C(=O)O[C@H]6O[C@]4(C(=O)O5)[C@@]12O` (some centres undefined), the fold change [1, 3] was 0.925 (inactive), the fold change [1, 4] was 1.45 and the cell count [1, 5] was 7630. The cell count [1, 6] was 8250, the z-score [2, 7] was -0.353 (inactive) and the z-score [2, 8] was -0.351.

For `C=C1CCC(O)CC1=CC=C1CCC[C@@]2(C)[C@H]1CC[C@H]2C(C)CCCC(C)(C)O` (some centres undefined), the fold change [1, 3] was 0.933 (inactive), the fold change [1, 4] was 0.682 and the cell count [1, 5] was 7650. The cell count [1, 6] was 8200, the z-score [2, 7] was -0.475 (inactive) and the z-score [2, 8] was 0.00368.

In the case of `Cc1[nH]c2ccccc2c1CCNCc1ccc(C=CC(=O)NO)cc1`, the fold change [1, 3] is reported as 0.894 (inactive), the fold change [1, 4] is reported as 0.866 and the cell count [1, 5] is reported as 1040. For the same compound, the cell count [1, 6] was 1160, the z-score [2, 7] was -0.232 (inactive) and the z-score [2, 8] was -2.76.

With `O=S(=O)(c1ccccc1)c1cnc2c(N3CCNCC3)cccc2c1` the fold change [1, 3] was 0.946 (inactive), the fold change [1, 4] was 0.61 and the cell count [1, 5] was 7690. The cell count [1, 6] was 8130, the z-score [2, 7] was -0.577 (inactive) and the z-score [2, 8] was -0.0242.

For `COC1C[C@H]2CCC(C)[C@@](O)(O2)C(=O)C(=O)N2CCCC[C@H]2C(=O)OC(C(C)CC2CCC(OC(=O)C(C)(CO)CO)C(OC)C2)CC(=O)C(C)C=C(C)C(O)C(OC)C(=O)C(C)CC(C)C=CC=CC=C1C` (some centres undefined), the fold change [1, 3] was 1.08 (inactive), the fold change [1, 4] was 0.974 and the cell count [1, 5] was 3980. The cell count [1, 6] was 3690, the z-score [2, 7] was 0.432 (inactive) and the z-score [2, 8] was 0.402.

In the case of `CN1CCCC1Cc1c[nH]c2ccc(CCS(=O)(=O)c3ccccc3)cc12` (centres undefined), the fold change [1, 3] is reported as 0.975 (inactive), the fold change [1, 4] is reported as 1.13 and the cell count [1, 5] is reported as 9340. The cell count [1, 6] was 9580, the z-score [2, 7] was -0.473 (inactive) and the z-score [2, 8] was -0.595.

For `C[C@]1(C(=O)Nc2ccc(F)nc2)CCCN1c1nc(Nc2cc(C3CC3)[nH]n2)c2cccn2n1`, the fold change [1, 3] was 1.01 (inactive), the fold change [1, 4] was 0.776 and the cell count [1, 5] was 2100. The cell count [1, 6] was 2080, the z-score [2, 7] was -0.348 (inactive) and the z-score [2, 8] was -2.24.

In the case of `Oc1ccc(OC2CCCCO2)cc1` (centres undefined), the fold change [1, 3] is reported as 0.945 (inactive), the fold change [1, 4] is reported as 0.827 and the cell count [1, 5] is reported as 7580. For the same compound, the cell count [1, 6] was 8020, the z-score [2, 7] was -0.229 (inactive) and the z-score [2, 8] was -0.263.

In the case of `CN1CCCN(C(=O)c2cccc(-c3ccc(C=C4C(=O)Nc5ccc(Cl)cc54)o3)c2)CC1`, the fold change [1, 3] is reported as 0.79 (inactive), the fold change [1, 4] is reported as 4.28 and the cell count [1, 5] is reported as 2420. For the same compound, the cell count [1, 6] was 3060, the z-score [2, 7] was 0.13 (inactive) and the z-score [2, 8] was -0.12.

With `CC(=CC(=O)OCCCCCCCCC(=O)O)CC1OC[C@H](CC2O[C@H]2C(C)C(C)O)C(O)C1O` (some centres undefined) the fold change [1, 3] was 0.939 (inactive), the fold change [1, 4] was 0.638 and the cell count [1, 5] was 8270. It also gave a cell count [1, 6] of 8800, a z-score [2, 7] of 0.679 and a z-score [2, 8] of 5.51.

In the case of `CNC(C)C(=O)NC(C(=O)N1CCCC1C(=O)NC(C(=O)NCCCCCCNC(=O)C(NC(=O)C1CCCN1C(=O)C(NC(=O)C(C)NC)C1CCCCC1)C(c1ccccc1)c1ccccc1)C(c1ccccc1)c1ccccc1)C1CCCCC1` (centres undefined) (I: H-[NMeA][Chg]P[Dip] / II: H-[NMeA][Chg]P[Dip]; linker I:C-II:C via Hexamethylenediamine; configuration not given here), the fold change [1, 3] is reported as 0.971 (inactive), the fold change [1, 4] is reported as 0.501 and the cell count [1, 5] is reported as 8750. The cell count [1, 6] was 9000, the z-score [2, 7] was -0.461 (inactive) and the z-score [2, 8] was -0.132.

For `O=C(NCc1ccc(Oc2ccccc2)cc1)c1nc(-c2cc(Br)c(O)c(Br)c2)no1`, the fold change [1, 3] was 0.903 (inactive), the fold change [1, 4] was 0.842 and the cell count [1, 5] was 7380. For the same compound, the cell count [1, 6] was 8170, the z-score [2, 7] was -0.2 (inactive) and the z-score [2, 8] was -0.275.

In the case of `O=C(c1ccccc1)c1ccc2nc(NC(=O)c3csc(C4CCN(c5ncnc6ccsc56)CC4)n3)[nH]c2c1`, the fold change [1, 3] is reported as 1.1 (inactive), the fold change [1, 4] is reported as 0.341 and the cell count [1, 5] is reported as 2690. For the same compound, the cell count [1, 6] was 2460, the z-score [2, 7] was -0.654 (inactive) and the z-score [2, 8] was -0.043.

With `CC(C)n1c(C=CC(O)CC(O)CC(=O)O)c(-c2ccc(F)cc2)c2ccccc21` (centres undefined) the fold change [1, 3] was 1.12 (inactive), the fold change [1, 4] was 0.928 and the cell count [1, 5] was 1580. The cell count [1, 6] was 1410, the z-score [2, 7] was 0.699 (inactive) and the z-score [2, 8] was -1.97.

For `COC1C(O)CC(=O)OC(C)CC=CC=CC(OC2CCC(N(C)C)C(C)O2)C(C)CC(CC=O)C1OC1OC(C)C(OC2C[C@](C)(O)C(O)C(C)O2)C(N(C)C)C1O` (some centres undefined), the fold change [1, 3] was 0.934 (inactive), the fold change [1, 4] was 0.625 and the cell count [1, 5] was 8350. For the same compound, the cell count [1, 6] was 8940, the z-score [2, 7] was -0.212 (inactive) and the z-score [2, 8] was -0.158.

With `C[C@@H]1C(=O)O[C@H]2CC34[C@H]5C[C@@H](C(C)(C)C)C36C(OC(=O)[C@H]6O)O[C@@]4(C(=O)O5)[C@]21O` (some centres undefined) the fold change [1, 3] was 0.955 (inactive), the fold change [1, 4] was 1.23 and the cell count [1, 5] was 7970. For the same compound, the cell count [1, 6] was 8340, the z-score [2, 7] was -0.0435 (inactive) and the z-score [2, 8] was 0.0455.

In the case of `CCC1OC(=O)CC(O)C(C)C(OC2OC(C)C(O)C(N(C)C)C2O)C(CCN2CC(C)CC(C)C2)CC(C)C(=O)C=CC(C)=CC1COC1OC(C)C(O)C(OC)C1OC` (centres undefined), the fold change [1, 3] is reported as 0.924 (inactive), the fold change [1, 4] is reported as 0.808 and the cell count [1, 5] is reported as 8240. For the same compound, the cell count [1, 6] was 8920, the z-score [2, 7] was -0.194 (inactive) and the z-score [2, 8] was -0.165.

With `CCC(=O)O[C@@]1(C(=O)SCF)C(C)C[C@H]2[C@@H]3CC(F)C4=CC(=O)C=C[C@]4(C)[C@]3(F)C(O)C[C@@]21C` (some centres undefined) the fold change [1, 3] was 0.849 (inactive), the fold change [1, 4] was 1.14 and the cell count [1, 5] was 4990. For the same compound, the cell count [1, 6] was 5880, the z-score [2, 7] was -0.525 (inactive) and the z-score [2, 8] was -0.481.

With `CC(C)(CO)c1cc2cc(NC(=O)C3(c4ccc5c(c4)OC(F)(F)O5)CC3)c(F)cc2n1CC(O)CO` (centres undefined) the fold change [1, 3] was 0.912 (inactive), the fold change [1, 4] was 1.56 and the cell count [1, 5] was 8420. The cell count [1, 6] was 9220, the z-score [2, 7] was -0.252 (inactive) and the z-score [2, 8] was -0.139.

In the case of `CC(C)c1nc(N(C)S(C)(=O)=O)nc(-c2ccc(F)cc2)c1C=CC(O)CC(O)CC(=O)O` (centres undefined), the fold change [1, 3] is reported as 0.92 (inactive), the fold change [1, 4] is reported as 0.647 and the cell count [1, 5] is reported as 8010. The cell count [1, 6] was 8710, the z-score [2, 7] was 0.606 (inactive) and the z-score [2, 8] was -0.0253.

In the case of `COCCCOc1cc(CC(CC(N)C(O)CC(C(=O)NCC(C)(C)C(N)=O)C(C)C)C(C)C)ccc1OC` (centres undefined), the fold change [1, 3] is reported as 0.942 (inactive), the fold change [1, 4] is reported as 0.734 and the cell count [1, 5] is reported as 7600. The cell count [1, 6] was 8060, the z-score [2, 7] was 0.18 (inactive) and the z-score [2, 8] was -0.179.

With `CNC(=C[N+](=O)[O-])NCCSCc1ccc(CN(C)C)o1` the fold change [1, 3] was 0.921 (inactive), the fold change [1, 4] was 0.82 and the cell count [1, 5] was 7800. The cell count [1, 6] was 8470, the z-score [2, 7] was -0.3 (inactive) and the z-score [2, 8] was -0.112.
